# In PubChem BioAssay (NCI):
# Several values for one entry are separate records, joined by “and”; a condition that tells them apart may be missing. Equal values may be shown once. This is part of a sample that, as a whole, favours compounds with a hit. Of some 83,000 tested, about 20% had one in any assay.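 Each cell line was grown in a 96-well plate and treated with one concentration of compound for 48 hours. Values below 10 were considered active.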 Activity calls are given as the source filed them.
# Test system: MDA-MB-468 breast
# Experiment: NCI-60 one-dose screen, 48 h (100 = growth as untreated, 0 = no growth, -100 = all killed)
# Details: 10 µM unless noted
row,Structure (SMILES),growth
1,OC(c1cc2cc(Cl)c(Cl)cc2c2cc(C(F)(F)F)ccc12)C1CCCCN1 (stereo unspecified),-92.2% (active)
2,NS(=O)(=O)c1ccc(Nc2nc(Nc3ccccc3)nc(N3N=C(c4ccc(Cl)cc4)CC3c3ccc(Cl)cc3)n2)cc1 (stereo unspecified),26.4% (inactive)
3,C[C@@H]1C(=O)N(C[C@H](Cc2ccccc2)NC(=O)OCc2ccccc2)[C@]1(Cc1ccccc1)C(=O)OCc1ccccc1,24.6% (inactive)
4,N#Cc1ccc2nc[nH]c2c1,87.6% (inactive)
5,O=c1n(C2OC(CO)C(O)C2O)ccc2nccn12 (stereo unspecified),122% (inactive)
6,COC(=O)CCc1n(Cc2ccc3ccccc3c2)c2ccccc2[n+]1Cc1ccc2ccccc2c1,-15% (active)
7,NC(=O)SCC(=O)NNc1ccccc1,92.9% (inactive)
8,Cc1c(O)c(=O)n(-c2ccccc2)n1C,105% (inactive)
9,CC(C)(C)OC(=O)N1CCc2c(sc3ncnc(N/N=C/c4cccc5ccccc45)c23)C1,5.85% (active)
10,COc1cc2c(c(OC)c1OC)-c1ccc(OC)c(=O)cc1[C@@H](NC(C)=O)CC2,-8.64% (active) and -2.19% (active)
11,CC/C=C\C[C@H]1C/C=C2/C(=O)C=C[C@@H]2C/C=C\CCCC(=O)O1,-33.6% (active)
12,O=C1N(Cc2ccccc2Cl)c2ccccc2C12NN=C(c1cccc(Cl)c1)S2 (stereo unspecified),-29.6% (active)
13,C[C@H]1[C@H](C)CC[C@]2(C(=O)Nc3ccc4ncccc4c3)CC[C@]3(C)C(=CC[C@@H]4[C@@]5(C)CCCNC(C)(C)[C@@H]5CC[C@]43C)[C@H]12,-55.7% (active)
14,CCOc1ccc(S(=O)(=O)Nc2ccc3c(c2)N(S(=O)(=O)CC)CCC3)cc1,85.4% (inactive)
15,C#CC[C@@H]1C[C@]2(C)[C@H]3CC=C4[C@H]5[C@@H](C)[C@H](C)CC[C@]5(C(=O)NCCCCCCCCN)CC[C@@]4(C)[C@]3(C)CC[C@H]2C(C)(C)[C@H]1OC(C)=O,62.4% (inactive)
16,Fc1ccc([C@@H]2CCNC[C@H]2COc2ccc3c(c2)OCO3)cc1,36.1% (inactive)
17,c1ccc(Cn2cc3c(c2-c2ccccc2)CCc2cnoc2-3)cc1,66.5% (inactive)
18,Cc1c(Cl)cccc1NS(=O)(=O)c1ccccc1,93.2% (inactive)

row,Structure (SMILES),growth
1,c1cc2c(ccc3[nH]c(-c4ccc5[nH]ncc5c4)c4c(c32)CCCC4)n1,76.7% (inactive)
2,CC(C)(O)CC(=O)NCCn1ccc2ncnc(Nc3ccc(Oc4cccc(C(F)(F)F)c4)c(Cl)c3)c21,-43.8% (active)
3,c1ccc(Cn2cc(-c3nc4ccccc4s3)c3cccnc32)cc1,99.4% (inactive)
4,COc1cccc(NC(=O)c2sc3nc4c(cc3c2N)C(=O)CCC4)c1,49.5% (inactive)
5,C=CCn1c(SCC(=O)Nc2ccc(C(=O)/C=C/c3ccc(Cl)cc3)cc2)nnc1-c1cc(OC)c(OC)c(OC)c1,79% (inactive)
6,CN(C)c1ccc(/C=C/c2sc3ccc4ccccc4c3[n+]2C)cc1,-86.4% (active)
7,CNc1cc(-c2cccc(OC(F)(F)F)c2)nc2ccc(N3CCCC3)cc12,-69.7% (active) and -68% (active) and -66.2% (active)
8,Cn1cc(CNc2nc3ccc(OC/C(=C/F)CN)cc3o2)ccc1=O,107% (inactive)
9,CCCCN1CCCC[C@@H]1C(=O)N[C@H](C(=O)N(C)[C@H](CCc1nc(C(=O)N[C@@H](Cc2ccccc2)C[C@H](C)C(=O)OC)cs1)C(C)C)C(C)C,22.3% (inactive)
10,O=C1/C(=C/c2ccc(Cl)cc2)CCC/C1=C\c1ccc(Cl)cc1,67.9% (inactive)
11,Clc1ccc(-c2nc(-c3cccs3)no2)c(Cl)c1,8.37% (active)
12,COc1cccc(/C=N/NC(=O)c2cnn3c2NC(c2ccccc2)C3)c1Oc1ccccc1 (stereo unspecified),47.3% (inactive)
13,CCCCNC(=O)c1cc([N+](=O)[O-])cc(C2CCCCC2)c1O,-1.64% (active)
14,CCc1onc(-c2ccc(OC)cc2)c1-c1ccccc1OCCN(CC)CC,80% (inactive)
15,O=C(CCCCCCNC(=O)C(O)(O)C(F)(F)F)Nc1ncc(-c2ccc(Br)cc2)s1,-35.8% (active)
16,O=C1OC(C(Cl)(Cl)Cl)OC1C(Cl)(Cl)Cl (stereo unspecified),109% (inactive)
17,Cc1ccccc1NC1CC(=O)N(c2ccc(Cl)cc2Cl)C1=O (stereo unspecified),105% (inactive)
18,COc1cc(C(C)(C)C)cc(OC)c1C(O)(c1c(OC)cc(C(C)(C)C)cc1OC)c1c(OC)cc(C(C)(C)C)cc1OC,-88.3% (active)
